For four compounds, outcome results are on record in PubChem BioAssay (EPA / NIEHS).

Each structure is given as a SMILES string. Records with an inconclusive call do not appear. Active and inactive are the calls of the source. Rule for the calls: active = hit-call score of the fitted dose curve at least 0.9, where 1 is the maximum; inconclusive = response in the unintended direction; inactive = score below 0.9.

A short description of this assay: ACEA_AR_agonist_AUC_viability: ACEA Biosciences xCELLigence Real-Time Cell Analysis on Androgen Receptor Agonism for Viability (AID 2283775). The method, boiled down:
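Viability endpoint from xCELLigence impedance in 22Rv1 prostate cells at 80 h. Eight-point series, 100 uM maximum final.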
For `Cc1cc(C)c(C(=O)O)c(C)c1`, the compound was called inactive.
As for `C1=Cc2ccccc2C1`, the outcome was inactive.
As to `Cc1ccc(C(C)(C)C)cc1`, the compound was classed as inactive.
For the compound `CNC(=S)NN`, the outcome was inactive.
